A short description of test [1]: growth inhibition of DIPG glioma cells, dose response, cell-based, SU-DIPG-XVII, MIPE5.0, CellTiter-Glo, qHTS (AID 1347060; cut-off not given, nearly all actives have AC50 up to about 26 µM;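 for AC50: cells exposed to compound for 48 hours before viability readout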). As to conditions: SU-DIPG-XVII viability, CellTiter-Glo ATP luminescence. A general note: In ATP-based viability assays light output follows the ATP content of the culture.
Test [2] in a line: growth inhibition of DIPG glioma cells, dose response, cell-based, SU-DIPG-IV, MIPE4.0, CellTiter-Glo, qHTS (AID 1347063; cut-off not given, nearly all actives have AC50 up to about 30 µM;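 note: compound exposure lasted 48 hours before the viability readout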). Conditions: SU-DIPG-IV viability, CellTiter-Glo ATP luminescence.
Test [3] is described as follows: growth inhibition of DIPG glioma cells, dose response, cell-based, SU-DIPG-XIII, MIPE5.0, CellTiter-Glo, qHTS (AID 1347064; cut-off not given, nearly all actives have AC50 up to about 23 µM;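 for AC50: cells exposed to compound for 48 hours before the viability read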). As to conditions: SU-DIPG-XIII viability, CellTiter-Glo ATP luminescence.
Test [4] in a line: viability loss in pontine glioma line – cell-based, SU-DIPG-XXV, MIPE5.0, CellTiter-Glo, qHTS, dose response (AID 1347065; cut-off not given, nearly all actives have AC50 up to about 26 µM;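 note: cells exposed to compound for 48 hours before ATP readout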). As to conditions: CellTiter-Glo ATP luminescence.
Test [5] in a line: JHH-DIPG-1 glioma cell viability, MIPE5.0 library, CellTiter-Glo luminescence, qHTS (AID 1347067; cut-off not given, nearly all actives have AC50 up to about 26 µM;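 note: cells exposed to compound for 48 hours before readout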). As to conditions: JHH-DIPG-1 glioma viability, CellTiter-Glo ATP luminescence.
The nature of test [6]: growth inhibition of DIPG glioma cells, dose response, cell-based, JHH-DIPG-1, MIPE4.0, CellTiter-Glo, qHTS (AID 1347062; cut-off not given, nearly all actives have AC50 up to about 27 µM). As to conditions: JHH-DIPG-1 viability, CellTiter-Glo ATP luminescence.
Test [7] is described as follows: SU-DIPG-VI glioma cell viability, MIPE4.0 library, CellTiter-Glo luminescence, qHTS (AID 1347066; cut-off not given, nearly all actives have AC50 up to about 30 µM;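 note: cells exposed to compound for 48 hours before readout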). Conditions: CellTiter-Glo ATP luminescence.
Test [8] is described as follows: SU-DIPG-XXV glioma cell viability, MIPE5.0 library, qHTS (AID 1347068; cut-off not given, nearly all actives have IC50 up to about 30 µM;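 for IC50: cells exposed to compound for 48 hours before viability readout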).
Test [9] in a line: modifiers of HSF1 nuclear foci, imaging, Selleck Cancer Library (AID 1347162; in the data active = plate-normalised HSF1 focus index below about 0.46). As to conditions: human cells, at 10 µM; SSMD: measured here: HSF1 foci SSMD mean; cell count: measured here: cell number; plate-normalised HSF1 focus index: stronger effect = lower value.
Test [10] is described as follows: ovarian cancer cell viability with rucaparib, profiling panel, oncology-focused library, rucaparib conditional (AID 1508598). Conditions: patient-derived ovarian cancer cells, CellTiter-Glo viability, 144 h, stronger effect = lower value.

Results filed as inconclusive are left out. The source made the active and inactive calls.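 Rule for the calls, unless noted: active = normalized viability below 100% at a tested concentration; inactive = the rest.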

As a reminder, the AC50 is the midpoint of the concentration-response curve, whichever way the signal moves. For orientation: IC50 means the midpoint of a concentration-inhibition curve. Usually viability stands for a read-out of living cells in per cent, often relative to untreated cells.

For `CC[C@@]1([C@@H]2O[C@@H]([C@H]3O[C@@](O)(CO)[C@H](C)C[C@@H]3C)C[C@@H]2C)CC[C@H]([C@]2(C)CC[C@]3(C[C@H](O)[C@@H](C)[C@@H]([C@@H](C)[C@@H](OC)[C@H](C)C(=O)O)O3)O2)O1`, the AC50 in test [1] is 0.0574 µM (active); in test [2] it was 0.144 µM (active); in test [3], 0.456 µM (active); in test [4] it was 0.456 µM (active); in test [5], 0.288 µM (active).

On to `Clc1ccc(COC(Cn2ccnc2)c2ccc(Cl)cc2Cl)c(Cl)c1` (stereo unspecified), for which the AC50 in test [1] is 26.3 µM (active); in test [4], 23.5 µM (active); in test [5], 20.9 µM (active). Moreover, the call in [6] was inactive.

On to `COc1c(OCCCN2CCOCC2)ccc2c3n(c(=NC(=O)c4cnc(N)nc4)nc12)CCN3`, for which the AC50 is 0.27 µM (active) in test [1]; 0.102 µM (active) in [2]; 0.27 µM (active) in [3]; 0.0959 µM (active) in [4]; 0.0457 µM (active) in test [7]; 0.191 µM (active) in test [5]. For the same molecule, the IC50 in [8] was 0.382 µM (active).

In the case of `COc1cc(F)c(C(C)C)cc1-c1ccc(C(F)(F)F)cc1CN1C(=O)O[C@H](c2cc(C(F)(F)F)cc(C(F)(F)F)c2)[C@@H]1C`, the call in [1], in test [2], in test [3], in [4], in test [7] and in test [5] was inactive. Besides, in [8], the call was inactive.

Consider `CCOc1cc(/C=C2/C(=O)N(c3ccccc3)N=C2C)cc(Cl)c1OCC(=O)OC`, for which the result in [1], in test [6], in test [4], in [5] and in test [8] was inactive. The SSMD in [9] was found to be 1.24. Also, the cell count in test [9] was 6670. In test [9], the plate-normalised HSF1 focus index was 1.07 (inactive).

`COc1ccc(-c2ccc3c(N4CCOC[C@@H]4C)nc(N4CCOC[C@@H]4C)nc3n2)cc1CO`: the AC50 in test [1] was 0.209 µM (active); in test [2], 0.00935 µM (active); in test [3] it was 0.661 µM (active); in test [4], 0.105 µM (active); in test [5] it was 0.059 µM (active). In [9], this molecule showed an SSMD of -0.138. In test [9], the cell count worked out at 7120. Moreover, the plate-normalised HSF1 focus index in test [9] was 0.995 (inactive). For the same molecule, the viability in test [10] (at 0.000305 µM, OCI-C5x cells, with rucaparib 10 µM, 100% = cells with rucaparib alone) was 112% (inactive); in [10] (at 0.000305 µM, OCI-C5x cells, without rucaparib), 106% (inactive); in test [10] (at 0.000305 µM, OCI-P5x cells, with rucaparib 20 µM, 100% = cells with rucaparib alone), 87.2% (active); in [10] (at 0.000305 µM, OCI-P5x cells, without rucaparib) it was 93% (active); in test [10] (at 0.00122 µM, OCI-C5x cells, with rucaparib 10 µM, 100% = cells with rucaparib alone), 122% (inactive); in [10] (at 0.00122 µM, OCI-C5x cells, without rucaparib), 105% (inactive). In addition, the viability is 94.9% (active) in [10] (at 0.00122 µM, OCI-P5x cells, with rucaparib 20 µM, 100% = cells with rucaparib alone); 92.8% (active) in test [10] (at 0.00122 µM, OCI-P5x cells, without rucaparib); 124% (inactive) in test [10] (at 0.00488 µM, OCI-C5x cells, with rucaparib 10 µM, 100% = cells with rucaparib alone); 119% (inactive) in [10] (at 0.00488 µM, OCI-C5x cells, without rucaparib); 90.3% (active) in test [10] (at 0.00488 µM, OCI-P5x cells, with rucaparib 20 µM, 100% = cells with rucaparib alone); 91% (active) in test [10] (at 0.00488 µM, OCI-P5x cells, without rucaparib). The viability is 116% (inactive) in test [10] (at 0.0195 µM, OCI-C5x cells, with rucaparib 10 µM, 100% = cells with rucaparib alone); 106% (inactive) in test [10] (at 0.0195 µM, OCI-C5x cells, without rucaparib); 72.9% (active) in test [10] (at 0.0195 µM, OCI-P5x cells, with rucaparib 20 µM, 100% = cells with rucaparib alone); 62.8% (active) in test [10] (at 0.0195 µM, OCI-P5x cells, without rucaparib); 71.2% (active) in test [10] (at 0.0781 µM, OCI-C5x cells, with rucaparib 10 µM, 100% = cells with rucaparib alone); 55.7% (active) in test [10] (at 0.0781 µM, OCI-C5x cells, without rucaparib). Further, the viability was 43.6% (active) in test [10] (at 0.0781 µM, OCI-P5x cells, with rucaparib 20 µM, 100% = cells with rucaparib alone); 24.2% (active) in [10] (at 0.0781 µM, OCI-P5x cells, without rucaparib); 47.2% (active) in [10] (at 0.313 µM, OCI-C5x cells, with rucaparib 10 µM, 100% = cells with rucaparib alone); 48.1% (active) in [10] (at 0.313 µM, OCI-C5x cells, without rucaparib); 34.3% (active) in test [10] (at 0.313 µM, OCI-P5x cells, with rucaparib 20 µM, 100% = cells with rucaparib alone); 17% (active) in test [10] (at 0.313 µM, OCI-P5x cells, without rucaparib). In addition, the viability was 54.1% (active) in test [10] (at 1.25 µM, OCI-C5x cells, with rucaparib 10 µM, 100% = cells with rucaparib alone); 47.3% (active) in test [10] (at 1.25 µM, OCI-C5x cells, without rucaparib); 30.6% (active) in test [10] (at 1.25 µM, OCI-P5x cells, with rucaparib 20 µM, 100% = cells with rucaparib alone); 22.6% (active) in test [10] (at 1.25 µM, OCI-P5x cells, without rucaparib); 48% (active) in [10] (at 5 µM, OCI-C5x cells, with rucaparib 10 µM, 100% = cells with rucaparib alone); 47.3% (active) in test [10] (at 5 µM, OCI-C5x cells, without rucaparib). Also, the viability was 26.9% (active) in test [10] (at 5 µM, OCI-P5x cells, with rucaparib 20 µM, 100% = cells with rucaparib alone) and 20.8% (active) in [10] (at 5 µM, OCI-P5x cells, without rucaparib).

These data come from PubChem BioAssay.
